Screening data: PubChem BioAssay, National Center for Advancing Translational Sciences (NCATS)
HCMV inh: human cytomegalovirus inhibition | HFF cells, HCMV-luciferase reporter, 72 h; stronger effect = lower value | activity change, negative = inhibition, % at 57.5 µM | 410,000 compounds, 4.5% hits; in the data active = activity change below about -60%; inconclusive = no clear call, values can overlap the other calls; inactive = above about -39%
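Two compound doses tested in HFFs infected with HCMV-luciferase, MOI 1 PFU/cell, 72 h at 37C. Lysate luminescence read with OneGlo; data normalized against buffer-only and 10uM Salinomycin inhibitor controls.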
Pf growth 48h: P. falciparum growth inhibition at 48 hours (one generation); P. falciparum luciferase growth in erythrocytes, 48 h; Potency, µM (doses to about 28.7 µM), without a hit: at the highest dose activity change, negative = inhibition, usual class: inhibitors; 310,000 compounds, 5.9% hits; AID 504832; note: potency is the fitted concentration of half-maximal effect
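A one-generation exposure of luciferase-tagged malaria parasites in RPMI 1640/Albumax erythrocyte culture, 37 C and 5% CO2. Inhibition is inferred from decreased luminescence after adding detection reagent.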
MARV entry inh: Marburg virus entry inhibition; 300,000 compounds, 1.8% hits; Potency, µM (doses to about 37.8 µM), without a hit: top-dose activity change, negative = inhibition, most hits filed as inhibitors; Marburg virus pseudotyped entry inhibition, cell reporter; calls by dose curve; tested in HEK293 cells; note: potency is the fitted concentration of half-maximal effect
LASV entry inh: Lassa virus entry inhibition. Lassa virus pseudotype entry inhibition, cell reporter. 300,000 compounds, 1.2% hits. Potency, µM (top dose mostly 37.9 µM), for the others: at the highest dose activity change, negative = inhibition, hits mostly inhibitors; calls by dose curve; tested in HEK293 cells; note: potency is the fitted concentration of half-maximal effect; nearly all actives have a fitted effect of over 50% in size
HCV inhibitor: inhibitors of hepatitis C virus infection. Huh7.5.1 HCVcc-Cre infection, luciferase reporter, 44 h. 340,000 compounds, 3.4% hits. Potency, µM (series often up to 41.8 µM), without a hit: top-dose activity change, negative = inhibition, usual class: inhibitors. AID 651820; note: potency is the fitted concentration of half-maximal effect
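HCVcc-Cre virus at an moi near 0.5 was added right after compound to cells cultured 4 h from seeding (1,000 cells/well). Luciferase activity was determined 44 h later, 15 min after substrate addition at RT.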
Pf growth 96h: P. falciparum growth inhibition at 96 hours; P. falciparum luciferase reporter growth, 96 h; Potency, µM (titrated, usually from 28.7 µM), without a hit: at the highest dose activity change, negative = inhibition, usual class: inhibitors; 320,000 compounds, 6.9% hits; note: potency is the fitted concentration of half-maximal effect
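Two parasite generations (96 h, 37 C, 5% CO2) of compound exposure in infected erythrocytes (0.05% parasitemia, 2% hematocrit). Luciferase-reporter P. falciparum; decreased luminescence indicates inhibited growth, aimed at apicoplast-acting delayed death.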
Starred values were filed as active, the others as inactive; [ ] = another dose, or the depositor's remark. An excerpt weighted towards active compounds, which were near 14% of everything screened. Unless noted, calls come from the whole dose curve; as a rule, active = well fitted inhibition curve with a large enough effect; inconclusive = small, poorly fitted or top-dose-only effect, or another doubt; inactive = no such curve, though single readings can be large or run the other way. % is set by controls: 0 for no effect and ±100 for the full control effect.

What do the screens show for `CCCCCCCCCC[N+](C)(C)CCCCCCCCCC`?
Pf growth 48h: 1.7µM*; Pf growth 96h: 1.7µM*

How did CCOc1ccccc1C(O)C1=CC(=O)c2ccccc2C1=O (stereo not given) do in these assays?
HCMV inh: 14; MARV entry inh: 9%; LASV entry inh: 1%; HCV inhibitor: -5%

Results for O=C(NCc1ccco1)C(c1ccccc1)N(Cc1ccccc1)C(=O)Cn1nnc2ccccc21 (stereo not given) ?
HCMV inh: -35; Pf growth 48h: -22%; MARV entry inh: -31%[46.1 µM]; LASV entry inh: inconclusive; HCV inhibitor: -5%; Pf growth 96h: 9.3µM*

How did CCOC(=O)C1=CCN(S(=O)(=O)c2ccc(Cl)cc2)C1c1ccc(Br)cc1 (stereo not given) do in these assays?
HCMV inh: -32

What do the screens show for `Clc1ccccc1-c1nc2c(NCc3ccccc3)nccc2[nH]1`?
HCMV inh: 3

Results for CC=COC(=O)N[C@@H](c1cccc(C)c1)[C@]1(C(=O)OCC)CCCC1=O ?
MARV entry inh: 13%[14.2 µM]

How did COc1ccc(CC(=O)N[C@@H]2c3ccccc3CC[C@H]2OCc2ccccc2)cc1 do in these assays?
HCMV inh: -17; HCV inhibitor: inconclusive

Results for O=C(Cc1cccs1)N[C@@H]1c2ccccc2CC[C@H]1OCc1ccccc1 ?
HCMV inh: -99*; HCV inhibitor: 0%

Results for CCCCCCn1c(=O)c(C(=O)Nc2cnccn2)c(O)c2ccccc21 ?
HCMV inh: -38; Pf growth 48h: 2.6µM*; MARV entry inh: inconclusive; LASV entry inh: inconclusive; HCV inhibitor: inconclusive; Pf growth 96h: inconclusive

Results for COc1ccc(OCc2cc(C(=O)N(C)C(C)c3ccon3)no2)c(Cl)c1 (stereo not given) ?
HCMV inh: -93*; Pf growth 48h: 44%; MARV entry inh: -7%; LASV entry inh: 3%; HCV inhibitor: -14%; Pf growth 96h: inconclusive

Results for O=S1(=O)N(CCN2CC=C(c3c[nH]c4cc(F)ccc34)CC2)c2cccc3c2N1CCC3 ?
HCMV inh: -80*; Pf growth 48h: 1.2µM*; MARV entry inh: inconclusive; LASV entry inh: inconclusive; HCV inhibitor: inconclusive; Pf growth 96h: 0.93µM*

What do the screens show for `CC1CCCN(C(=O)CCl)C1` (stereo not given)?
HCMV inh: -40; Pf growth 48h: 4.7µM*; MARV entry inh: 25%; LASV entry inh: -10%; HCV inhibitor: 1%; Pf growth 96h: 1.5µM*

How did CCCCCn1c(=O)c(C(=O)Nc2ccccc2N)c(O)c2ccccc21 do in these assays?
HCMV inh: -38; Pf growth 48h: 4.1µM*; HCV inhibitor: inconclusive; Pf growth 96h: 334%

What do the screens show for `COc1cc2c(cc1OC)C(C(=O)Nc1ccccc1N1CCN(C)CC1)C1c3ccccc3CCN1C2=O` (stereo not given)?
HCMV inh: -40; Pf growth 48h: inconclusive; MARV entry inh: inconclusive; LASV entry inh: 1%; HCV inhibitor: -16%; Pf growth 96h: 307%

Results for CC(C)CC(=O)N1CCN(C(=O)c2ccc(F)cc2)CC1 ?
HCMV inh: 21; Pf growth 48h: 13%; MARV entry inh: 18%[46.1 µM]; LASV entry inh: 4%[46.1 µM]; HCV inhibitor: 0%; Pf growth 96h: 13µM*

What do the screens show for `O=C(Nc1cc2c(cc1[N+](=O)[O-])OCCO2)c1cccnc1`?
HCMV inh: -28; MARV entry inh: inconclusive; LASV entry inh: 10%; HCV inhibitor: 3%

How did CN(C)C1(c2nnnn2-c2ccc(Cl)cc2)CCCCC1 do in these assays?
HCMV inh: -38; HCV inhibitor: 14%; Pf growth 96h: inconclusive

What do the screens show for `O[C@@H](CNC[C@H](O)c1ccccc1)c1ccccc1`?
HCMV inh: -22; Pf growth 48h: 9.3µM*; MARV entry inh: inconclusive; LASV entry inh: 6%; HCV inhibitor: -4%; Pf growth 96h: 9.3µM*

What do the screens show for `CCc1ccc(N2CC(C)Cn3c2nc2c3c(=O)[nH]c(=O)n2C)cc1` (stereo not given)?
HCMV inh: 15; Pf growth 48h: 7.4µM*; MARV entry inh: -10%[46.1 µM]; LASV entry inh: inconclusive; HCV inhibitor: 25µM*; Pf growth 96h: 2.9µM*

What do the screens show for `CN(C)c1cc[n+](CC(=O)c2ccc(-c3ccccc3)cc2)cc1`?
HCMV inh: -95*; Pf growth 48h: 4.7µM*; MARV entry inh: inconclusive; LASV entry inh: inconclusive; HCV inhibitor: inconclusive; Pf growth 96h: inconclusive

How did O=C(c1ccc2c(c1)OCO2)C1CCCN(Cc2ccc(F)c(F)c2)C1 (stereo not given) do in these assays?
HCMV inh: 5; Pf growth 48h: 7%; MARV entry inh: inconclusive; LASV entry inh: 0%; HCV inhibitor: -28%; Pf growth 96h: inconclusive

What do the screens show for `Cc1ncc(CNC(=O)N(CCCl)N=O)c(N)n1`?
HCMV inh: 9; Pf growth 48h: 2%; MARV entry inh: inconclusive; LASV entry inh: 0%; HCV inhibitor: 2.8µM*; Pf growth 96h: 1%

How did Nc1ccc2cccc(O)c2c1 do in these assays?
HCMV inh: 33; MARV entry inh: inconclusive; LASV entry inh: inconclusive; HCV inhibitor: -19%

What do the screens show for `CSc1cc(-c2ccccc2)n(Cc2c(Cl)cccc2Cl)c(=O)c1C#N`?
HCMV inh: -39; MARV entry inh: 0%[46.1 µM]; LASV entry inh: inconclusive; HCV inhibitor: 6%; Pf growth 96h: 4%

What do the screens show for `Cc1nc2ccccn2c1C(=O)N/N=C/c1cc(C)n(-c2ccc(Br)cc2)c1C`?
HCMV inh: inconclusive; Pf growth 48h: inconclusive; MARV entry inh: inconclusive; LASV entry inh: -17%; HCV inhibitor: 4µM*; Pf growth 96h: inconclusive

How did CCOc1ccc(NC(=O)COC(=O)c2ccc3ncsc3c2)cc1OCC do in these assays?
HCMV inh: 2; Pf growth 48h: -8%; MARV entry inh: inconclusive; LASV entry inh: inconclusive; HCV inhibitor: 13%; Pf growth 96h: 35%

What do the screens show for `CN(C)c1cccc(C(=O)OC(C(=O)Nc2ccc(Cl)cc2C(F)(F)F)c2ccccc2)c1` (stereo not given)?
HCMV inh: -63*; Pf growth 48h: inconclusive; MARV entry inh: inconclusive; LASV entry inh: inconclusive; HCV inhibitor: -16%; Pf growth 96h: 12µM*

What do the screens show for `CCCS(=O)(=O)NC(=O)C1(C)CCCN(C(=O)c2c(-c3ccccc3)noc2C)C1` (stereo not given)?
HCMV inh: -63*

Results for C=CCN1C(=O)/C(=C/c2ccc(OC(C)=O)c(OCC)c2[N+](=O)[O-])SC1=S ?
HCMV inh: -99*; Pf growth 48h: 9.3µM*; MARV entry inh: inconclusive; LASV entry inh: inconclusive; HCV inhibitor: inconclusive; Pf growth 96h: 23%

What do the screens show for `COc1ccc(-c2cn3c(n2)CCC3)cc1`?
HCMV inh: 44; Pf growth 48h: 78%; MARV entry inh: -27%; LASV entry inh: -24%; HCV inhibitor: -5%; Pf growth 96h: -5%
